The record followed here is PubChem BioAssay AID618 (Sanford-Burnham Center for Chemical Genomics, 2007).

The whole screen tested about 87,000 compounds, of which about 540 (0.62%) were called active. The rule behind the calls is not given here. The full list was thinned out, with actives kept by preference. Results with a measured potency or affinity are listed apart.

The experiment is described as follows: inhibitors of MT1-MMP promoter transcription, cell-based, luciferase reporter, luminescence (AID 618).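 Note: actives suppress MT1-MMP promoter-driven transcription so potencies describe inhibitors.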 The conditions noted are these: MT1-MMP promoter luciferase reporter cells.
Take `CCOc1ccccc1NC(=O)C1CCCN(C(=O)NCc2ccccc2)C1` (stereo not drawn): the call was inactive.
In the case of `COc1ccc(S(=O)(=O)n2nc(-c3cc(OC)c(OC)c(OC)c3)cc2N)cc1OC` it was “inactive”; in that of `COc1ccc(S(=O)(=O)Nc2nnc(C(C)(C)C)s2)cc1`, “inactive”; in that of `COC(=O)c1sc(NC(=O)COc2ccc(OC)cc2)nc1C`, “inactive”.
In the case of `COC(=O)Nc1nc2ccc(C(=O)c3ccccc3)cc2[nH]1` it was “inactive”; in that of `CCOc1ccccc1OCC(=O)OCC(=O)Nc1ncc(Cl)cc1Cl`, “inactive”; in that of `Cc1nc2ccc(-c3nc4ccccc4o3)cc2[nH]1`, “inactive”.
In the case of `COc1cccc(C(=O)Cn2c(NCCO)nc3ccccc32)c1` it was “inactive”.
With `Cc1cc(C)n(C(=O)CN2C(=O)c3ccccc3C2=O)n1`, the compound was called inactive.
In the case of `CC(CN1CCOCC1)C(=O)c1ccccc1` (stereo not drawn) it was “inactive”; in that of `COC(=O)c1ccccc1S(=O)(=O)Nc1ccc(OC)nc1`, “inactive”; in that of `CCN(CC)c1ccc2c(c1)OC(N)=C(C#N)C2c1cccnc1` (stereo not drawn), “active”.
In the case of `CCOC(=O)C1CCN(Cc2ccccc2C)CC1` it was “inactive”; in that of `O=C(CCS(=O)(=O)c1cccs1)N1CCCC1`, “inactive”.
In the case of `COC(=O)c1ccccc1NC(=O)c1cc(-c2cccs2)on1` it was “inactive”; in that of `CC(=O)n1nc(-c2ccccc2)nc1NCc1ccc(F)cc1`, “inactive”.
Consider `COc1ccc2c(c1)sc1nc(-c3ccccc3)cn12`, for which the outcome was active.
In the case of `O=C(NCc1ccc2c(c1)OCO2)c1ccccn1` it was “inactive”; in that of `O=C(c1ccc2nc(N3CCCCC3)sc2c1)N1CCN(Cc2ccc3c(c2)OCO3)CC1`, “inactive”.
In the case of `O=C(NCc1ccncc1)Nc1ccc(Cl)cc1Cl` it was “inactive”.
In the case of `CC1=C(C(=O)OC(C)C)C(c2cccc(F)c2)N2C(=O)C(C)SC2=N1` (stereo not drawn) it was “inactive”; in that of `Cc1cnc(NC(=O)COc2ccccc2Cl)s1`, “active”.
As for `COc1ccc(CCNC(=O)CSc2nnc(-c3ccc(F)cc3)o2)cc1OC`, the outcome was inactive.
In the case of `Cc1ccccc1-n1nc(C(=O)c2cccs2)cc(-c2nc3ccccc3[nH]2)c1=N` it was “inactive”; in that of `COc1ccc(-n2c(Cc3cccn3C)nnc2SCC(=O)Nc2cccc(F)c2)cc1`, “inactive”; in that of `Cc1oc(-c2ccc3c(c2)OCCO3)cc1C(=O)NC(CCC(=O)O)C(=O)O` (stereo not drawn), “inactive”.
In the case of `CCCS(=O)(=O)C(=C1NCCO1)S(=O)(=O)CCC` it was “inactive”; in that of `CCOC(=O)c1ccc(N2C(=O)CC(N3CCC(C(N)=O)(N4CCCCC4)CC3)C2=O)cc1` (stereo not drawn), “inactive”; in that of `COCCOC(=O)c1[nH]c2c(c1C)C(=O)CC(c1ccc(F)cc1)C2` (stereo not drawn), “inactive”.
In the case of `CCCS(=O)(=O)c1nnnn1-c1cccc(OC)c1` it was “active”.
For `O=C(NCCOc1nc(N2CCOCC2)nc(N2CCOCC2)n1)Nc1ccc(Cl)cc1`, the call was inactive.
In the case of `CCOC(=O)CNC(=O)CSc1ncnc2c1cnn2-c1ccc(Cl)cc1` it was “inactive”; in that of `COc1cccc(NS(=O)(=O)c2ccc3[nH]cc(C(=O)NC4CC4)c(=O)c3c2)c1`, “inactive”; in that of `CC(C)COc1ccc(-c2nnc(-c3ccco3)o2)cc1`, “inactive”.
On to `O=C(CN1CC(c2ccccc2)CC1=O)OCc1ccccc1F` (stereo not drawn), for which the compound was called inactive.
Turning to `O=C(NNC(=O)c1ccccc1Br)c1ccc(SCC2CCCO2)c([N+](=O)[O-])c1` (stereo not drawn), the outcome was inactive.
In the case of `Cc1cc(NC(=O)CSc2nc(C(C)C)nc3sc4c(c23)CCCC4)no1` it was “inactive”.
In the case of `O=C(NC1CCCCC1)NC1(C(=O)N2CCN3CCCC3C2)CCCCC1` (stereo not drawn) it was “inactive”; in that of `CNCc1ccc(OCc2ccccc2)c(OC)c1`, “inactive”.
In the case of `O=C(CN1C(=O)c2ccccc2S1(=O)=O)Nc1cccnc1` it was “inactive”; in that of `Cc1ccc(-n2c(SCC(=O)NCc3ccco3)nnc2-c2cccnc2)c(C)c1`, “inactive”.
In the case of `Fc1cccc(-c2cc3nc4c(c(N5CCN(c6cnccn6)CC5)n3n2)CCCC4)c1`, the compound was classed as inactive.
Turning to `COc1ccc2c(CC(=O)OCC(=O)c3ccc(F)cc3)coc2c1`, the call was inactive.
For `O=C(O)c1n[nH]c2c1CCCCC2`, the result was inactive.
In the case of `Cc1cc(C(=O)Cn2nnc(-c3ccc(Cl)cc3)n2)c(C)n1CC1CCCO1` (stereo not drawn) it was “inactive”; in that of `Cc1nnc(NC(=O)c2sc3ccccc3c2Cl)s1`, “active”.
In the case of `CCCCS(=O)(=O)/C=C\C=C/S(=O)(=O)CCCC` it was “active”; in that of `Nc1nonc1N1CCCCC1`, “inactive”; in that of `Cc1ccccc1S(=O)(=O)Cc1ccc(C(=O)N2CC(C)CC(C)C2)o1` (stereo not drawn), “inactive”.
For `O=C(O)CN1C(=O)Nc2ccc(Br)cc2C1c1ccccc1` (stereo not drawn), the compound was classed as inactive.
In the case of `c1ccc(N2CCCCC2)c(NC2=NCCC2)c1` it was “inactive”; in that of `O=C(Nc1cc(C(F)(F)F)ccc1N1CCOCC1)c1c(F)c(F)c(F)c(F)c1F`, “inactive”; in that of `CCN1CCN(CCNC(=O)CS(=O)(=O)Cc2nc(-c3ccc(C)cc3)oc2C)CC1`, “inactive”.
In the case of `COC(=O)[C@H](C)NC(=O)Nc1ccccc1F` it was “inactive”.
In the case of `COc1ccc(C)cc1S(=O)(=O)N1CCC(C(=O)NCCC2=CCCCC2)CC1` it was “inactive”.
As to `COc1ccc2nc(NC(=O)C3COc4ccccc4O3)sc2c1` (stereo not drawn), the call was inactive.
In the case of `COc1ccc(C(=O)Nc2nc3ccccc3[nH]2)cc1OC` it was “inactive”; in that of `CCOc1ccc(-c2cc(CCCC(=O)NCCc3ccc(OC)c(OC)c3OC)no2)cc1`, “inactive”; in that of `Cc1c(C(N)=O)sc2nc(-c3ccccc3)cn12`, “inactive”.
In the case of `COc1ccc(-c2n[nH]c(C)c2-c2cc(OC)ccc2O)cc1` it was “inactive”; in that of `c1ccc(-c2nnc(-c3ccccn3)nn2)nc1`, “inactive”.
In the case of `COCCNC(=O)CNS(=O)(=O)c1ccc2nc(C)sc2c1` it was “inactive”; in that of `C=CCc1c(C)nc(SC)nc1Nc1ccc(C(C)=O)cc1`, “inactive”.
As for `COc1ccc(C2=NOC(C(=O)NCc3cccs3)C2)cc1OC` (stereo not drawn), the call was active.
Regarding `COc1ccc(OC)c(NS(=O)(=O)c2ccc(N3CCCC3=O)cc2)c1`, the result was active.
In the case of `CCCCNC(=O)n1c(SC)nc2ccccc21` it was “inactive”; in that of `COc1ccc2c(c1)C(C)=CC(C)(C)N2C(=O)CN1C(=O)CCC1=O`, “inactive”.
For `CC(C)CCNC(=O)C1C2C=CC3(CN(Cc4ccccc4Cl)C(=O)C13)O2` (stereo not drawn), the call was inactive.
In the case of `Nc1ccc(Br)c2c1C(=O)c1ccccc1C2=O` it was “inactive”.
For the compound `Cc1nn2c(C(F)(F)F)cc(-c3ccc(Cl)cc3)nc2c1C(=O)N1CCOCC1`, the compound was called inactive.
In the case of `C/C(=C1\SC(N2CCOCC2)=NC1=O)c1ccc(C)cc1` it was “inactive”.
In the case of `Nc1ccc2c(c1)C(=O)C(=O)c1ccccc1-2` it was “active”.
In the case of `O=C(O)Cc1ccc(NC(=O)c2ccc(NC(=O)c3ccco3)cc2)cc1` it was “inactive”; in that of `COc1cc(C2CC(=O)n3c(nc4ccccc43)S2)cc(OC)c1OC` (stereo not drawn), “inactive”.
In the case of `Cn1c(=O)c2c(nc(SCCCC#N)n2Cc2c(F)cccc2Cl)n(C)c1=O`, the result was inactive.
In the case of `O=C(O)c1ccc(COc2cccc(CO)c2)cc1` it was “inactive”; in that of `Cc1ccnn1CC(=O)N/N=C/c1ccco1`, “inactive”; in that of `COc1ccc(-c2cn3c(C)c(C(=O)N4CCc5ccccc5C4)sc3n2)cc1`, “inactive”.
In the case of `c1ccc(-c2noc(-c3cccc4ccccc34)n2)nc1` it was “active”; in that of `CCOC(=O)c1cc(C)n(CCc2ccccc2)c1C`, “inactive”.
In the case of `O=C1c2ccccc2NC(c2ccc(Cl)cc2Cl)N1Cc1ccccc1` (stereo not drawn) it was “inactive”.
For `CCn1c(=O)cc(SCC(=O)Nc2ccccc2N2CCN(C)CC2)c2ccccc21`, the outcome was inactive.
With `CN(C)C(=O)CSc1nnc2sc3ccccc3n12`, the compound was called inactive.
In the case of `Cc1ccc(S(=O)(=O)Nc2cccc3ncccc23)s1` it was “active”.
In the case of `CCSc1nnc(-c2ccc(Cl)cc2Cl)o1` it was “inactive”.
For `Cc1cccc(-n2ncc3c(NC(C)C)ncnc32)c1`, the call was inactive.
In the case of `Cc1cccc(OCC(=O)Nc2ccc3c(c2)OCO3)c1C` it was “inactive”; in that of `CCCc1cc2c(n1CCc1ccc(Cl)cc1)C(C)C1CN(C(=O)c3ccccc3)C(C)(C(=O)OC)C21` (stereo not drawn), “inactive”; in that of `CCCN(CCC)S(=O)(=O)c1ccc(NS(=O)(=O)c2ccc(F)cc2)cc1`, “inactive”.
In the case of `Cc1ccc(C)c(C(=O)CSc2nnnn2C(C)C)c1` it was “inactive”; in that of `CCOc1ccc2nc(-c3ccccc3)[nH]c2c1`, “inactive”; in that of `COc1cc(CN2CCN(S(=O)(=O)c3ccc(F)cc3)CC2)cc(OC)c1OC`, “inactive”.
For the compound `COc1ccc(NC(=O)c2cccs2)cc1`, the compound was classed as inactive.
In the case of `Brc1ccc(NC2=Nc3ccccc3CC2)cc1` it was “inactive”; in that of `COc1ccc(NC(=O)/C(Cl)=C(/Cl)S(=O)Cc2ccccc2)cn1` (stereo not drawn), “active”; in that of `Cc1c(C(=O)Nc2ccncc2)oc2ccccc12`, “inactive”.
In the case of `Cc1cccc(NC(=O)CCc2ccc(C)o2)c1` it was “inactive”; in that of `Cc1cc(C(=O)CN2C(=O)c3ccccc3C2=O)c(C)n1Cc1cccs1`, “inactive”.
In the case of `Cc1onc(-c2c(F)cccc2Cl)c1C(=O)OCn1nnc2ccccc2c1=O` it was “inactive”; in that of `COC(=O)CSc1nsc(SCC(=O)OC)n1`, “inactive”; in that of `CCCCNc1ncnc2c1cnn2-c1ccccc1`, “inactive”.
For the compound `O=C(c1cn(-c2ccccc2)nc1-c1ccncc1)N1CCCCC1`, the result was inactive.
For `c1ccc2nc(-c3nc4ccccc4o3)ccc2c1`, the compound was called active.
In the case of `CC(=O)N1CCN(CCN=CC2=C(O)CC(c3ccc(Cl)cc3)CC2=O)CC1` (stereo not drawn) it was “inactive”.
In the case of `C=CCSc1nnc(-c2ccc(Cl)cc2Cl)o1` it was “inactive”; in that of `CC(=O)N(C(C)=O)C1=C(C#N)C2(CCCCC2)Cc2ccccc21`, “inactive”.
As for `COc1ccc(/C=N\n2nnc3ccccc32)cc1`, the compound was called active.
In the case of `N#CC1=C(N)SC(N)=C(C#N)C1C1CC=CCC1` (stereo not drawn) it was “inactive”.
In the case of `Nc1ccc2oc(-c3ccccn3)nc2c1` it was “inactive”; in that of `CN1C=CC(=C2C(=O)c3ccccc3C2=O)C=C1`, “inactive”; in that of `Cc1ccc2c(c1)c1c3n2CCN(C(=O)Cn2c(-c4ccccc4)noc2=O)C3CCC1` (stereo not drawn), “inactive”.
In the case of `c1ccc2nc(-c3nc4ccccc4[nH]3)ccc2c1` it was “active”; in that of `Cc1ccc(-n2c(C)cc(/C=c3/sc4nc5ccccc5n4c3=O)c2C)cc1`, “inactive”; in that of `CC(C)CC(=O)Nc1cc2nn(-c3ccccc3)nc2cc1Cl`, “inactive”.
Turning to `Cn1c(-n2c(-c3ccco3)nc3ccccc3c2=O)nc2ccccc21`, the compound was called inactive.
Consider `CCCCCCn1c(N2CCN(c3ccccc3)CC2)nc2c1c(=O)n(C)c(=O)n2C`, for which the call was inactive.
In the case of `CCC(C)(C)n1nnnc1C(c1ccc2ncccc2c1)N1CCN2CCCC2C1` (stereo not drawn), the compound was classed as inactive.
In the case of `O=c1/c(=C\c2ccc3c(c2)OCO3)sc2n1CCCN=2` it was “inactive”.
